The text below walks through data of the antibiotic and cytotoxicity screens of Wong et al. (2023).

In all, about 39,000 compounds went through this assay and about 1,500 (3.8%) were called active. The entries come from a sample that favours actives as a whole.

The subject of this assay is HSkMC (human skeletal muscle cells). Nature of the assay: cytotoxicity call (relative viability < 0.9). The settings on record: 10 µM.
For the molecule `C[C@H](CO)N1C[C@H](C)[C@H](CN(C)Cc2ccc(Cl)c(Cl)c2)Oc2ccc(NC(=O)Nc3ccc(C(F)(F)F)cc3)cc2C1=O`, the cytotoxicity call was “active”. With `Cc1noc(C)c1NC(=O)Nc1cccc2c1O[C@H](CN(C)S(=O)(=O)c1ccccc1)[C@@H](C)CN([C@@H](C)CO)C2=O`, the cytotoxicity call was “inactive”. Regarding `C[C@H](CO)N1C[C@H](C)[C@H](CN(C)Cc2ccc(Oc3ccccc3)cc2)Oc2c(NC(=O)Nc3cccc4ccccc34)cccc2C1=O`, the cytotoxicity call was “inactive”.

Turning to `C[C@H](CO)N1C[C@H](C)[C@@H](CN(C)S(=O)(=O)c2cn(C)cn2)Oc2ccc(NC(=O)C3CCCCC3)cc2CC1=O`, the cytotoxicity call was “inactive”. For `C[C@H]1CN([C@@H](C)CO)C(=O)c2cc(NC(=O)Cc3cn(C)c4ccccc34)ccc2O[C@@H]1CN(C)S(C)(=O)=O`, the cytotoxicity call is “inactive”.

In the case of `C[C@@H]1CN([C@H](C)CO)C(=O)Cc2cc(NS(=O)(=O)c3ccc(F)cc3)ccc2O[C@H]1CN(C)Cc1ccc(Oc2ccccc2)cc1`, the cytotoxicity call was “active”. For `C[C@@H]1CN([C@H](C)CO)C(=O)c2cc(NC(=O)CCCCCC(=O)Nc3ccccc3N)ccc2O[C@H]1CN(C)Cc1ccc(-c2ccccc2)cc1` the value was “active”.

As to `CC(C)NC(=O)N(C)C[C@@H]1Oc2ccc(NS(=O)(=O)c3cn(C)cn3)cc2CC(=O)N([C@@H](C)CO)C[C@@H]1C`, the cytotoxicity call was “inactive”.

Consider `CCn1c(-c2nonc2N)nc2cncc(C(=O)N3CC[C@H](N)C3)c21`, for which the cytotoxicity call is “active”. As to `C[C@@H]1CCCCO[C@H](CN(C)Cc2ccccc2)[C@@H](C)CN([C@@H](C)CO)C(=O)c2cc(NC(=O)NC3CCCCC3)ccc2O1`, the cytotoxicity call is “inactive”. With `C[C@H](CO)N1C[C@H](C)[C@@H](CN(C)C(=O)Nc2cccc3ccccc23)OCCCC[C@H](C)Oc2ccc(NC(=O)Nc3ccc(C(F)(F)F)cc3)cc2C1=O`, the cytotoxicity call was “inactive”.

For `Cn1cnc(S(=O)(=O)N2C[C@H](O)COC[C@@H]3O[C@@H](CC(=O)NCc4cccc(F)c4)CC[C@H]32)c1`, the cytotoxicity call was “inactive”. For `Cc1ccc(S(=O)(=O)N(C)C[C@@H]2Oc3ccc(NC(=O)Nc4ccc(C(F)(F)F)cc4)cc3CC(=O)N([C@@H](C)CO)C[C@@H]2C)cc1`, the cytotoxicity call was “active”. Take `CCCc1cc(-c2nc(-c3ccc(C)cc3)cs2)ccn1`: the cytotoxicity call is “inactive”. Consider `C[C@@H]1CN([C@H](C)CO)C(=O)c2cc(NC(=O)CCN3CCOCC3)ccc2O[C@H]1CN(C)Cc1ccncc1`, for which the cytotoxicity call is “inactive”. Consider `COc1ccc(NC(=O)Nc2ccc3c(c2)[C@H]2C[C@H](CC(=O)NCc4ccncc4)O[C@H](CO)[C@H]2O3)cc1`, for which the cytotoxicity call is “inactive”.
